# Results published in PubChem BioAssay AID651571 (The Scripps Research Institute Molecular Screening Center, 2012).
# In all, about 1,500 compounds went through this assay and about 1,300 (87%) were called active. Rule as the data show it: active = inhibition above about 9%; inactive = the rest. The set was probably picked from earlier hits. The list is a sample of the results.
# Experiment: binders of anti-gp120 antibody PG9, confirmation, biochemical, TR-FRET (AID 651571)
# Settings: TR-FRET PG9 antibody binding, at 6.7 µM, active compounds read high
row,Compound,inhibition
1,CCN(CC)C(=O)c1ccc(NC(=O)c2sccc2-c2ccccc2)cc1,16.6% (active)
2,N#CC1=C(N)Oc2c(c(=O)oc3ccccc23)C1c1ccccc1OC(=O)c1cccs1 (configuration not stated),20.4% (active)
